Source: PubChem BioAssay (NCATS)
Records with an inconclusive call do not appear. Calls of active or inactive are those of the source. Unless noted, calls come from the whole dose curve; as a rule, active = well fitted curve in the direction sought with a large enough effect; inconclusive = small, poorly fitted or top-dose-only effect, or another doubt; inactive = no such curve, though single readings can be large; an effect the other way counts as inactive or inconclusive.

Tests used:
[1] = Cell Viability - NIH 3T3 (AID 541); settings: NIH 3T3 cell viability, qHTS; activity change, negative = cytotoxicity: at 92.2 µM (top of the series);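 note: cells exposed to compound for 40 hours; nearly all actives have a fitted effect of over 25% in size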; note: potency is the fitted concentration of half-maximal effect;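 for activity change, negative = cytotoxicity: plate controls were DMSO alone for no effect and tamoxifen positive control for full effect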
Method in brief: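 AC50 values reflect concentration-dependent loss of intracellular ATP in NIH 3T3 cells after 40 hr treatment in complete culture medium, quantified by luciferase-based luminescence.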

[2] = Cell Viability - SH-SY5Y (AID 544); settings: SH-SY5Y neuroblastoma cell viability; viability change, negative = cytotoxic: at 92.2 µM (top of the series);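 note: cells exposed to compound for 40 hours; 0% = DMSO alone and -100% = 100 µM tamoxifen; nearly all actives have a fitted effect of over 55% in size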
Method in brief: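 Cytotoxicity is scored as a concentration-dependent fall in intracellular ATP in human SH-SY5Y cells treated 40 hr in complete culture medium. Potency is expressed as AC50 from a Hill equation fit.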

[3] = Cell Viability - LYMP2-001 (AID 921);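 note: 0% = DMSO only and full inhibition = tetraoctylammonium bromide control wells; nearly all actives have a fitted effect of over 70% in size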
Method in brief: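 Human lymphoblastoid cells (Coriell), 2500 per well, were preincubated 5 hr at 37 C, then exposed to compounds in complete medium for 24 hr at 37 C. Cellular ATP was read by CellTiter-Glo luminescence; AC50 from Hill fits of concentration-response data.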

[4] = MultiTox-Fluor Cytotoxicity Assay - LYMP1-001 - Dead Cells (AID 946);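 note: cells exposed to compound for 16 h; 0% = DMSO and 100% = tetraoctylammonium bromide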
Method in brief: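 LYMP1-001 lymphoblastoid cells (2500/well) treated 16 h at 37 C. Dead-cell protease cleavage of bis-AAF-R110 read at Ex/Em 485/520. Normalized to DMSO and 15 uM tetraoctylammonium bromide; AC50 from Hill fits.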

[5] = Cell Viability - LYMP1-003 - Assay at 40 hr (AID 964); note: % is set by controls: 0 for no effect and ±100 for the full control effect; nearly all actives have a fitted effect of over 60% in size
Method in brief: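 This qHTS cytotoxicity screen treats human lymphoblastoid cells (LYMP1-003) with compounds for 40 hr and quantifies cellular ATP via luciferase luminescence.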

[6] = Cell Viability - LYMP2-011 (AID 969);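 note: 0% = DMSO only and full inhibition = 92 µM tetraoctylammonium bromide; nearly all actives have a fitted effect of over 60% in size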
Method in brief: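 Acute toxicity is scored as a concentration-dependent drop in intracellular ATP of a human lymphoblastoid line after 24 hr treatment. Values are AC50s modeled with the Hill equation.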

[7] = Cell Viability - LYMP2-015 (AID 971);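 note: 0% = DMSO only and full effect = 92 µM tetraoctylammonium bromide; nearly all actives have a fitted effect of over 55% in size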
Method in brief: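 Acute toxicity was scored as a concentration-dependent drop in intracellular ATP in lymphoblastoid cells after 24 hr compound exposure in complete medium. Detection used CellTiter-Glo luciferase luminescence.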

[8] = Cell Viability - LYMP2-019 (AID 973);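 note: 0% = DMSO alone and full effect = 92 µM tetraoctylammonium bromide; nearly all actives have a fitted effect of over 55% in size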
Method in brief: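 Cells plated at 2500/well and allowed 5 hr at 37 C before compound addition. After 24 hr incubation, CellTiter-Glo reagent was added, plates sat 30 min at room temperature, and luminescence was recorded.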

[9] = Cell Viability - LYMP2-023 (AID 975);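 note: cellular ATP measured by luciferase luminescence as viability proxy; plate controls were DMSO only for no effect and 92 µM tetraoctylammonium bromide control for full effect; nearly all actives have a fitted effect of over 55% in size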
Method in brief: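 Concentration-dependent drop in intracellular ATP measures acute cytotoxicity in a human lymphoblastoid line treated for 24 hours in complete culture medium. AC50 values are taken from Hill-equation fits of qHTS data.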

[10] = Cell Viability - LYMP2-002 (AID 977);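 note: plate controls were DMSO only for no effect and 92 µM tetraoctylammonium bromide for full effect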
Method in brief: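 Luminescent ATP readout (CellTiter-Glo, 30 min room temperature) after 24 h compound exposure at 37 C of a human lymphoblastoid line, 2500 cells/well. AC50 values derived by standard Hill fitting of qHTS concentration-response data.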

[11] = Cell Viability - LYMP2-006 (AID 978); note: % is set by controls: 0 for no effect and ±100 for the full control effect; nearly all actives have a fitted effect of over 60% in size
Method in brief: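 Human lymphoblastoid cells, 2500 per well, were preincubated 5 hr at 37 C, then exposed to compounds for 24 hr at 37 C in complete medium. Viability was read as intracellular ATP by CellTiter-Glo luminescence; AC50 from Hill-equation fits of qHTS concentration-response data.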

[12] = Cell Viability - LYMP2-007 (AID 979);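 note: cells exposed to compound for 24 h before reading; 0% = DMSO only and the negative end = 92 µM tetraoctylammonium bromide; nearly all actives have a fitted effect of over 60% in size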
Method in brief: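 Acute toxicity is scored as a concentration-dependent fall in intracellular ATP in human lymphoblastoid cells treated 24 hr at 37 C, measured by luciferase luminescence; Hill-equation modelling yields AC50.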

[13] = Cell Viability - LYMP2-010 (AID 981)
Method in brief: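 Acute toxicity is scored as a concentration-dependent loss of cellular ATP in human lymphoblastoid cells after 24 hr compound exposure in complete medium. Tetraoctylammonium bromide is the positive control.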

[14] = Cell Viability - LYMP2-014 (AID 983);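 note: plate controls were DMSO only for no effect and 92 µM tetraoctylammonium bromide for full effect; nearly all actives have a fitted effect of over 50% in size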
Method in brief: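 Decrease in intracellular ATP after 24 hr treatment at 37 C, measured by luciferase luminescence, indicated cytotoxicity. Concentration-response data were fitted with the standard Hill equation to give AC50.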

[15] = Cell Viability - LYMP2-018 (AID 985);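 note: compound exposure lasted 24 hr at 37 °C; plate controls were DMSO only for no effect and tetraoctylammonium bromide at 92 µM for full effect; nearly all actives have a fitted effect of over 50% in size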
Method in brief: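 Acute cytotoxicity is scored as a concentration-dependent drop in intracellular ATP after 24 hr exposure of the lymphoblastoid line in complete culture medium, measured by luciferase luminescence. Potency is expressed as AC50 from Hill modelling.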

[16] = Cell Viability - LYMP2-022 (AID 987)
Method in brief: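 Acute toxicity in a human lymphoblastoid line is scored as decreased intracellular ATP after 24 hr compound treatment at 37 C. ATP is measured by CellTiter-Glo luminescence; curves are fitted with the Hill equation to give AC50.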

[17] = Cell Viability - LYMP2-026 (AID 989); note: % is set by controls: 0 for no effect and ±100 for the full control effect; nearly all actives have a fitted effect of over 50% in size
Method in brief: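 Concentration-dependent loss of intracellular ATP in human lymphoblastoid cells after 24 hr at 37 C, quantified by luciferase luminescence. AC50 derived from standard Hill equation.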

[18] = molecular target: Voltage-gated inwardly rectifying potassium channel KCNH2 (Homo sapiens) (UniProt Q12809); test: qHTS Assay for Small Molecule Inhibitors of the Human hERG Channel Activity (AID 588834);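 note: top concentration of the series differs between compounds; % is set by controls: 0 for no effect and ±100 for the full control effect; lower thallium flux fluorescence means stronger hERG block; nearly all actives have a fitted effect of over 50% in size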
Sequence of Voltage-gated inwardly rectifying potassium channel KCNH2 (Homo sapiens) (Q12809 whole entry, looked up): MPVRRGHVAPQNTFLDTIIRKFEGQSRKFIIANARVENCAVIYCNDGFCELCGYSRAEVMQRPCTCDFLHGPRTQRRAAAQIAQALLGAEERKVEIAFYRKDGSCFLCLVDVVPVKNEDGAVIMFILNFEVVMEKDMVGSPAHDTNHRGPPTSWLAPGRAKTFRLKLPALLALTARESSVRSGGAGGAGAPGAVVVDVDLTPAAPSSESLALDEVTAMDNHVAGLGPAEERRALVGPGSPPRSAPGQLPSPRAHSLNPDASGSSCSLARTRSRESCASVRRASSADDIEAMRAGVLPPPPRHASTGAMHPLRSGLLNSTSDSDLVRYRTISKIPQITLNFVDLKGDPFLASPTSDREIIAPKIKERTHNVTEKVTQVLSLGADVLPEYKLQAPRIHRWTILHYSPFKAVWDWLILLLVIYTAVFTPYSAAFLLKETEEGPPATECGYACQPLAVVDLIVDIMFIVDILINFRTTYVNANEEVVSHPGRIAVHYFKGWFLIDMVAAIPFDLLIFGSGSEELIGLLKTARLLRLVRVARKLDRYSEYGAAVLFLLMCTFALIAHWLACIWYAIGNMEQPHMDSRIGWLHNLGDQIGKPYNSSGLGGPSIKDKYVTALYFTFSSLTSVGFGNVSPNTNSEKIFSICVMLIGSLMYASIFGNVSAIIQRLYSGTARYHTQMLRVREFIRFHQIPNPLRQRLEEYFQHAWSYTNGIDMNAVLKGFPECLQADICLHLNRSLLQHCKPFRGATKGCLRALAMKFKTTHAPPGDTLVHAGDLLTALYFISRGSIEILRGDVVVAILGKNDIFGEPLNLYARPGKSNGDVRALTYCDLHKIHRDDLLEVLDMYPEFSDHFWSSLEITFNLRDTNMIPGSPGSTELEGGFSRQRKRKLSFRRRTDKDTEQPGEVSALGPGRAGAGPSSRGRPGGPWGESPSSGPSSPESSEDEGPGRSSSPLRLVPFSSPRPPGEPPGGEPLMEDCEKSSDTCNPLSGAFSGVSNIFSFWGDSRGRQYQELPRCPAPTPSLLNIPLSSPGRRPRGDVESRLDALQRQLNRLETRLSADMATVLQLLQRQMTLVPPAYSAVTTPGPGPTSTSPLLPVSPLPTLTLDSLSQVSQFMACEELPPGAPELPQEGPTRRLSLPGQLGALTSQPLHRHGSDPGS
Method in brief: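 U2OS cells transduced with hERG via BacMam (MOI ~100), plated 2000/well, loaded with FluxOR thallium dye, compound ~10 min, then stimulation buffer; fluorescence decrease read kinetically; AC50 from Hill fits.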

[19] = Cell Viability - LYMP2-020 (AID 986)
Method in brief: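 Acute cytotoxicity in a human lymphoblastoid line is scored as a concentration-dependent fall in cellular ATP after 24 hr at 37 C in complete medium. The positive control is tetraoctylammonium bromide, and potency is given as Hill-fit AC50.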

[20] = molecular target: Retinoic acid receptor RXR-alpha (Homo sapiens) (UniProt P19793); test: qHTS assay for small molecule agonists of retinoid X receptor alpha signaling (AID 588544; calls by dose curve;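 note: 0% = DMSO basal wells and 100% = reference agonist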)
Sequence of Retinoic acid receptor RXR-alpha (Homo sapiens) (P19793 whole entry, looked up): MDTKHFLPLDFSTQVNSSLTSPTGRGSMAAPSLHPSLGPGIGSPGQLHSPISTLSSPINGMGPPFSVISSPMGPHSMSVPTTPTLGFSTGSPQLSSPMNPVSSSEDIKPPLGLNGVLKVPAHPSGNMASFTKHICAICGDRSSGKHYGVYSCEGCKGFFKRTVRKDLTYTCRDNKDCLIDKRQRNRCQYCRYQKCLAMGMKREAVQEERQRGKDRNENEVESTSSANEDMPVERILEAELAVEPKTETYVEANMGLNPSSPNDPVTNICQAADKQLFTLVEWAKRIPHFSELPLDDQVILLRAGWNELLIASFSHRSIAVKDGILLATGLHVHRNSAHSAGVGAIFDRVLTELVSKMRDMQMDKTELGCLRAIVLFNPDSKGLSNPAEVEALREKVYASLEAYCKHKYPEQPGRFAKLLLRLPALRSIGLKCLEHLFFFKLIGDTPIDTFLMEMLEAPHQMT

N#CCBr
active: Potency [1] 10 µM
inactive: Potency [2] | Potency [3] | outcome [4] | Potency [5] | Potency [6] | Potency [7] | Potency [8] | Potency [9] | Potency [10] | Potency [11] | Potency [12] | Potency [13] | Potency [14] | Potency [15] | Potency [16] | Potency [17] | Potency [18]

CC(C)(C)c1ccccc1O
inactive: Potency [1] | Potency [2] | Potency [3] | Potency [5] | Potency [6] | Potency [7] | Potency [8] | Potency [9] | Potency [10] | Potency [11] | Potency [12] | Potency [13] | Potency [15] | Potency [19] | Potency [16] | Potency [17] | outcome [20]

Cc1coc2c1CCC(C)C2 (configuration not stated)
inactive: Potency [1] | Potency [2] | Potency [3] | outcome [4] | Potency [5] | Potency [6] | Potency [7] | Potency [8] | Potency [9] | Potency [10] | Potency [11] | Potency [12] | Potency [13] | Potency [15] | Potency [16] | Potency [17] | outcome [20] | Potency [18]

ClC(Cl)C(Cl)Cl
inactive: Potency [1] | Potency [2] | outcome [4] | Potency [5] | Potency [6] | Potency [7] | Potency [8] | Potency [10] | Potency [12] | Potency [14] | Potency [19] | Potency [17] | outcome [20] | Potency [18]

CC(C)Br
inactive: Potency [1] | Potency [2] | Potency [3] | outcome [4] | Potency [5] | Potency [6] | Potency [7] | Potency [8] | Potency [10] | Potency [11] | Potency [12] | Potency [13] | Potency [14] | Potency [15] | Potency [19] | Potency [16] | Potency [17] | outcome [20] | Potency [18]

C=CCc1cc(OC)c2c(c1)OCO2
inactive: Potency [1] | Potency [2] | Potency [3] | outcome [4] | Potency [5] | Potency [6] | Potency [7] | Potency [8] | Potency [10] | Potency [11] | Potency [12] | Potency [13] | Potency [14] | Potency [15] | Potency [16] | Potency [17] | outcome [20] | Potency [18]

C=COC(C)=O
inactive: Potency [1] | Potency [2] | Potency [3] | outcome [4] | Potency [5] | Potency [6] | Potency [7] | Potency [11] | Potency [12] | Potency [13] | Potency [14] | Potency [15] | Potency [19] | Potency [17] | outcome [20] | Potency [18]

CC(=O)NNc1ccccc1
inactive: Potency [1] | Potency [2] | Potency [3] | outcome [4] | Potency [5] | Potency [7] | Potency [8] | Potency [10] | Potency [11] | Potency [13] | Potency [14] | Potency [15] | Potency [16] | Potency [17]

Cc1cccc(N)c1C
inactive: Potency [1] | Potency [2] | Potency [3] | outcome [4] | Potency [6] | Potency [7] | Potency [8] | Potency [9] | Potency [11] | Potency [12] | Potency [14] | Potency [15] | Potency [19] | Potency [16] | Potency [17] | outcome [20] | Potency [18]

NNC(N)=S
inactive: Potency [1] | Potency [2] | Potency [3] | Potency [5] | Potency [6] | Potency [7] | Potency [9] | Potency [10] | Potency [11] | Potency [13] | Potency [14] | Potency [15] | Potency [16] | Potency [17] | Potency [18]

OCCCCO
inactive: Potency [1] | Potency [2] | Potency [3] | outcome [4] | Potency [6] | Potency [8] | Potency [9] | Potency [10] | Potency [11] | Potency [12] | Potency [13] | Potency [19] | Potency [16] | Potency [17] | outcome [20] | Potency [18]

O=[N+]([O-])c1ccc(Cl)c(Cl)c1Cl
active: activity change, negative = cytotoxicity [1] -117%
inactive: Potency [2] | Potency [3] | outcome [4] | Potency [5] | Potency [6] | Potency [7] | Potency [8] | Potency [9] | Potency [10] | Potency [11] | Potency [12] | Potency [13] | Potency [15] | Potency [19] | outcome [20] | Potency [18]

Cc1cnc[nH]1
inactive: Potency [1] | Potency [2] | Potency [3] | outcome [4] | Potency [5] | Potency [7] | Potency [9] | Potency [10] | Potency [11] | Potency [12] | Potency [13] | Potency [14] | Potency [15] | Potency [19] | Potency [16] | Potency [17] | outcome [20] | Potency [18]

CCCCCc1cc(O)cc(O)c1
inactive: Potency [1] | Potency [2] | Potency [3] | Potency [5] | Potency [6] | Potency [7] | Potency [8] | Potency [9] | Potency [11] | Potency [12] | Potency [13] | Potency [15] | Potency [19] | Potency [16] | Potency [17] | outcome [20] | Potency [18]

O=P(OCCCl)(OCCCl)OCCCl
inactive: Potency [1] | Potency [2] | Potency [3] | outcome [4] | Potency [6] | Potency [7] | Potency [8] | Potency [9] | Potency [10] | Potency [11] | Potency [13] | Potency [15] | Potency [19] | Potency [16] | outcome [20] | Potency [18]

CCCCOC(=O)c1ccccc1N
inactive: Potency [1] | Potency [2] | Potency [3] | outcome [4] | Potency [5] | Potency [6] | Potency [7] | Potency [8] | Potency [9] | Potency [10] | Potency [11] | Potency [12] | Potency [13] | Potency [14] | Potency [15] | Potency [19] | Potency [16] | Potency [17] | outcome [20] | Potency [18]

CN(C)N=O
inactive: Potency [1] | Potency [2] | Potency [3] | outcome [4] | Potency [5] | Potency [6] | Potency [7] | Potency [8] | Potency [9] | Potency [10] | Potency [11] | Potency [13] | Potency [14] | Potency [15] | Potency [19] | Potency [16] | Potency [17] | outcome [20] | Potency [18]
